Results taken from PubChem BioAssay AID434927 (Sanford-Burnham Center for Chemical Genomics, 2010).
Values without a mark were called inactive. Activity calls are given as the source filed them.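 Rule for the calls: active = inhibition above about 23% in any of six single-dose repeats (limit read from the data); inactive = the rest.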

These compounds were tested against Intestinal-type alkaline phosphatase (Homo sapiens) (UniProt P09923) (assay: suppression of intestinal alkaline phosphatase activity – biochemical, luminescence, single concentration, uHTS hits, confirmation (AID 434927;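 note: plate controls were DMSO wells with enzyme for no effect and wells lacking enzyme for full effect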)). Settings: purified human IAP, CDP-Star luminescence, 30 min; at 8.3 µM; stronger effect = higher value.
Chain of Intestinal-type alkaline phosphatase (Homo sapiens) (P09923 whole entry, looked up): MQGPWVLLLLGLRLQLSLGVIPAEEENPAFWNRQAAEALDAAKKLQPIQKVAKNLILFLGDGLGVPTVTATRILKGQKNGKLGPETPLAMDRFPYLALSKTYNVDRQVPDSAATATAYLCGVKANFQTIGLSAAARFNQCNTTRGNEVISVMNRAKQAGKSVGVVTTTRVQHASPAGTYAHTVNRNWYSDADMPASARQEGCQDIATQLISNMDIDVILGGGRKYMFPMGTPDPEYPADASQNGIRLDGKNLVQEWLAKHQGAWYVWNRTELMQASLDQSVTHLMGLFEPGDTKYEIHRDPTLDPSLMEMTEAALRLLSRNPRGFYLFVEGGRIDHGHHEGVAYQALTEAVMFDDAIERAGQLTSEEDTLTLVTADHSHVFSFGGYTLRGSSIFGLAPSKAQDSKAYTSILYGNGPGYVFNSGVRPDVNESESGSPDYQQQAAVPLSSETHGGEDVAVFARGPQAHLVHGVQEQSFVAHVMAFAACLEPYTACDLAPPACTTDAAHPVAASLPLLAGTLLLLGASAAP

| Compound | inhibition |
| --- | --- |
| COc1ccc(C2=Nc3cc(C)ccc3OC2)cc1 | 58.3% (active) |
| Cc1ccc(NCc2ccc([N+](=O)[O-])s2)cc1 | 26.1% (active) |
| N#Cc1c(-c2ccccc2)nc(N2CCOCC2)[nH]c1=O | 27.5% (active) |
| CCCn1c(/C=C/c2ccccc2)nc2ccccc21 | 36.8% (active) |
| COc1ccc(NC(=O)CCN2CCN(S(=O)(=O)c3cc(Cl)ccc3OC)CC2)cc1 | 35.6% (active) |
| COc1cc(/C=C(\C#N)C(=O)c2ccc(O)c(O)c2)cc(I)c1O | 40.4% (active) |
| Cc1cc(NC(=O)c2ccc(N3C(=O)C4C5C=CC(C5)C4C3=O)cc2)no1 (stereo not drawn) | -161% |
| Cc1[nH]n(-c2nc(-c3ccccc3)cc(=O)[nH]2)c(=O)c1CCO | 47.5% (active) |
| CC(=O)CCc1ccc(Oc2nc(-c3cccnc3)nc3ccccc23)cc1 | 42% (active) |
| COc1ccc(CCN2C(=O)c3ccncc3C2=O)cc1OC | 67.1% (active) |
| CC(C)CC(=O)NC(=S)NNC(=O)c1ccc(NC(=O)C2CCCCC2)cc1 | 62.1% (active) |
| COc1ccc(OC)c(NC(=O)c2cc(-c3cc(C)ccc3O)n[nH]2)c1 | -41.7% |
| Cc1cc(C(=O)NNC(=O)COc2c(C)cc(Br)cc2C)n[nH]1 | -0.057% |
| COc1ccccc1C1=NN(C2=NN=C(N)Cc3ncnn32)C(O)(C(F)(F)F)C1 (stereo not drawn) | 45.2% (active) |
| CCOC(=O)c1c(NC(=O)Cn2cc([N+](=O)[O-])cn2)sc2c1CCC2 | -90.5% |
| CC(C)CCNC(=O)C1CCN(C(=O)N(C)C)CC1 | 88.2% (active) |
| C=CCN1C(=O)C2(NNc3ccccc3O2)c2ccccc21 (stereo not drawn) | -92.8% |

| Compound | inhibition |
| --- | --- |
| COc1ccc2nc3cc(Cl)ccc3c(Nc3cc(CN4CCCC4)c(O)c(CN4CCCC4)c3)c2n1 | -60.1% |
| CC(C)n1cc(CN2CCC(C(=O)Nc3cccc(-c4cccc(Cl)c4)c3)CC2)cn1 | -96.7% |
| CSCCC(NS(=O)(=O)c1ccccc1F)C(=O)NNC(=O)c1csc(N2CCOCC2)n1 (stereo not drawn) | 72.3% (active) |
| O=c1c2ccccc2nc(N/N=C/c2c(O)ccc3ccccc23)n1O | -53.7% |
| CC(=O)Nc1cccc(-c2csc(Nc3ccccn3)n2)c1 | -94.1% |
| Cc1ccc(Cl)cc1NC(=O)C(=O)N/N=C/c1ccc2c(c1)OCO2 | 40.1% (active) |
| COc1ccc(NC(=S)NNC(=O)c2nnn(-c3ccccc3)c2C)cc1 | 24% (active) |
| CC1(C)C[C@@H](O)CC2(C1)C[C@]1(C)CC(O)[C@H]2C(C)(C)C1 (stereo partly drawn) | -93.3% |
| Cc1nc2c3ccccc3nc(NNC(=O)CCC(=O)NCCC(C)C)n2n1 | -64.4% |
| O=S(=O)(c1ccccc1)N1CCCC1c1cccs1 (stereo not drawn) | -172% |
| CCCOCC(O)CC(CC)C(=O)NNC(=S)Nc1ccccc1 (stereo not drawn) | -138% |
| O=C(NNc1ncnc2c1cnn2-c1ccc(F)cc1)c1ccco1 | -47.2% |
| N#C/C(=C\c1ccc(O)c(O)c1)C(=O)c1ccc(O)c(O)c1 | 74.3% (active) |
| CCOc1ccc(CC(=O)NNC(=S)NCCc2ccccc2)cc1 | 77.5% (active) |
| CC1=NN(Cc2ccccc2)C(=O)/C1=C\c1ccc(N(C)C)cc1 | 65.6% (active) |
| O=C(O)COn1c(-c2ccc(Cl)cc2)nc2ccc(Cl)cc21 | 26.6% (active) |
